Assay results taken from PubChem BioAssay AID1159580 (chemical genetic matrix, 2015).
Several values for one entry are separate records, joined by “and”; a condition that tells them apart may be missing. Equal entries are not always repeated. In all, about 5,500 compounds went through this assay and about 2,000 (36%) were called active. Inconclusive results (about 18%) are left out. No stated cut-off is given here; in the data, active means normalized growth mostly below about 0.91 (no sharp cut-off); inconclusive means no clear call, values can overlap the other calls; inactive means mostly above about 0.92. The list shows a part of the results.

Assay: chemical genetic growth profiling, strain panel (AID 1159580);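 further: tested at 20 µM; growth read once vehicle control cultures reached saturation at 30 °C; 1 = growth at the plate median or of vehicle wells; lower values mean less growth of the strain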
Settings: S. cerevisiae deletion strains, growth OD

Measured: normalized growth

CC1=C(/C=C/C(C)=C/C=C/C(C)=C/C=C/C=C(C)/C=C/C=C(C)/C=C/C2=C(C)CCCC2(C)C)C(C)(C)CCC1
active: locus YBR009C, strain hhf1, hits give low values 1.1 [resistant]
inactive: locus YAL021C, strain ccr4, hits give low values 0.978 | locus YAL026C, strain drs2, hits give low values 0.997 | locus YAL030W, strain snc1, hits give low values 0.995 | locus YBL061C, strain skt5, hits give low values 0.997 | locus YBR021W, strain FUR4, hits give low values 0.99 | locus YBR023C, strain chs3, hits give low values 0.992 | locus YBR171W, strain sec66, hits give low values 0.977 | locus YBR229C, strain ROT2, hits give low values 1.01 | locus YBR231C, strain swc5, hits give low values 1.02 | locus YBR279W, strain paf1, hits give low values 0.987 | locus YCL011C, strain gbp2, hits give low values 0.997 | locus YCL016C, strain dcc1, hits give low values 1.01 | locus YCL029C, strain bik1, hits give low values 1.02 | locus YCL061C, strain MRC1, hits give low values 0.995 | locus YCL069W, strain vba3, hits give low values 0.997 | locus YCR088W, strain abp1, hits give low values 0.995 | locus YDL005C, strain med2, hits give low values 0.998 | locus YDL035C, strain GPR1, hits give low values 1 | locus YDL040C, strain nat1, hits give low values 0.995 | locus YDL074C, strain BRE1, hits give low values 1 | locus YDL101C, strain DUN1, hits give low values 1.01 | locus YDL134C, strain PPH21, hits give low values 1.01 | locus YDL185W, strain tfp1, hits give low values 1.02 | locus YDL192W, strain arf1, hits give low values 1.02 | locus YDR001C, strain nth1, hits give low values 0.987 | locus YDR069C, strain doa4, hits give low values 0.994 | locus YDR101C, strain arx1, hits give low values 0.982 | locus YDR137W, strain rgp1, hits give low values 0.964 | locus YDR150W, strain NUM1, hits give low values 1.01 | locus YDR159W, strain sac3, hits give low values 1.01 | locus YDR162C, strain NBP2, hits give low values 1.02 | locus YDR195W, strain ref2 0.999 | locus YDR297W, strain sur2, hits give low values 1.02 | locus YDR318W, strain mcm21, hits give low values 1.01 | locus YDR334W, strain swr1, hits give low values 0.99 | locus YDR335W, strain msn5, hits give low values 0.997 | locus YDR388W, hits give low values 1.01 | locus YDR392W, strain spt3, hits give low values 0.982 | locus YDR502C, strain sam2, hits give low values 0.993 | locus YEL003W, strain gim4, hits give low values 1.02 | locus YEL037C, strain rad23, hits give low values 0.999 | locus YEL061C, strain CIN8 (second series), hits give low values 0.997 | locus YEL061C, strain CIN8, hits give low values 1.01 | locus YER015W, strain faa2, hits give low values 0.973 | locus YER016W, strain bim1, hits give low values 1 | locus YER110C, hits give low values 1 | locus YER111C, strain swi4, hits give low values 0.983 | locus YER155C, strain BEM2 (second series), hits give low values 1.04 | locus YER155C, strain BEM2, hits give low values 1.01 | locus YER167W, strain BCK2, hits give low values 1.01 | locus YFR010W, strain ubp6, hits give low values 1 | locus YGL078C, strain dbp3, hits give low values 0.996 | locus YGL086W, strain mad1, hits give low values 1.01 | locus YGL167C, strain pmr1, hits give low values 0.992 | locus YGL173C, strain kem1, hits give low values 1 | locus YGL227W, strain vid30, hits give low values 0.99 | locus YGL240W, strain doc1, hits give low values 1.02 | locus YGL248W, strain PDE1, hits give low values 1.01 | locus YGL253W, strain hxk2, hits give low values 0.949 | locus YGR135W, strain pre9, hits give low values 1.03 | locus YGR229C, strain SMI1, hits give low values 1 | locus YGR252W, strain gcn5, hits give low values 0.998 | locus YHR013C, strain ard1, hits give low values 0.967 | locus YHR027C, strain rpn1, hits give low values 1.01 | locus YHR030C, strain SLT2, hits give low values 1.02 and 1.01 | locus YHR079C, strain IRE1 (second series), hits give low values 1 | locus YHR079C, strain IRE1, hits give low values 1.04 | locus YHR094C, strain hxt1, hits give low values 0.999 | locus YHR129C, strain ARP1, hits give low values 1.01 | locus YHR142W, strain chs7, hits give low values 0.967 | locus YHR200W, strain rpn10, hits give low values 1.01 | locus YIL066C, strain RNR3, hits give low values 1.01 | locus YIL073C, strain SPO22, hits give low values 1.07 | locus YIL125W, strain kgd1, hits give low values 0.998 | locus YIR030C, strain dcg1, hits give low values 1 | locus YJL092W, strain hpr5, hits give low values 0.992 | locus YJL095W, strain BCK1 (second series), hits give low values 0.989 | locus YJL095W, strain BCK1, hits give low values 1.03 and 1.02 | locus YJL115W, strain asf1, hits give low values 0.996 | locus YJL129C, strain trk1, hits give low values 0.969 | locus YJL134W, strain LCB3, hits give low values 1.01 | locus YJL154C, strain vps35, hits give low values 0.999 | locus YJL164C, strain tpk1, hits give low values 1.01 | locus YJL166W, strain qcr8, hits give low values 0.955 | locus YJL168C, strain set2, hits give low values 1 | locus YJL187C, strain SWE1 (second series), hits give low values 1.01 | locus YJL187C, strain SWE1, hits give low values 0.995 | locus YJR043C, strain POL32, hits give low values 1.01 | locus YJR066W, strain TOR1, hits give low values 0.974 | locus YKL009W, strain mrt4, hits give low values 0.941 | locus YKL068W, hits give low values 1.01 | locus YKL085W, strain MDH1 (second series), hits give low values 0.983 | locus YKL085W, strain MDH1, hits give low values 0.983 | locus YKL160W, strain elf1, hits give low values 0.927 | locus YKR001C, strain vps1, hits give low values 0.986 | locus YKR026C, strain gcn3, hits give low values 0.987 | locus YKR091W, strain srl3, hits give low values 0.991 | locus YLL001W, strain dnm1, hits give low values 0.926 | locus YLL026W, hits give low values 0.999 | locus YLL041C, strain sdh2, hits give low values 1.03 | locus YLR027C, strain aat2, hits give low values 0.998 | locus YLR039C, strain RIC1, hits give low values 0.996 | locus YLR058C, strain SHM2, hits give low values 1.01 | locus YLR102C, strain apc9, hits give low values 0.997 | locus YLR113W, strain HOG1, hits give low values 1.02 | locus YLR221C, strain rsa3, hits give low values 0.977 | locus YLR258W, strain gsy2, hits give low values 1.02 | locus YLR262C, strain YPT6 (second series), hits give low values 0.941 | locus YLR262C, strain YPT6, hits give low values 0.982 | locus YLR268W, strain sec22, hits give low values 0.992 | locus YLR320W, strain mms22, hits give low values 0.994 | locus YLR330W, strain CHS5, hits give low values 1.01 | locus YLR342W, strain FKS1 (second series), hits give low values 1.01 | locus YLR342W, strain FKS1, hits give low values 0.981 | locus YLR357W, strain rsc2, hits give low values 0.957 | locus YLR370C, strain arc18, hits give low values 1 | locus YLR371W, strain rom2, hits give low values 1 | locus YLR384C, strain iki3, hits give low values 1 | locus YLR418C, strain cdc73, hits give low values 0.993 | locus YML016C, strain PPZ1, hits give low values 1 | locus YML032C, strain rad52, hits give low values 1 | locus YML120C, strain ndi1, hits give low values 0.962 | locus YML124C, strain tub3, hits give low values 1 | locus YMR058W, strain fet3, hits give low values 0.985 | locus YMR078C, strain ctf18, hits give low values 1.03 | locus YMR125W, strain sto1, hits give low values 0.929 | locus YMR129W, hits give low values 0.996 | locus YMR205C, strain PFK2, hits give low values 0.934 | locus YMR223W, strain ubp8, hits give low values 1.01 | locus YMR231W, strain pep5, hits give low values 0.997 | locus YMR263W, strain SAP30, hits give low values 1.02 | locus YMR307W, strain GAS1, hits give low values 1.06 | locus YNL067W, strain RPL9B, hits give low values 1.01 | locus YNL071W, strain lat1, hits give low values 0.984 | locus YNL153C, strain GIM3, hits give low values 1.01 | locus YNL183C, strain NPR1, hits give low values 0.97 | locus YNL209W, strain ssb2, hits give low values 0.997 | locus YNL233W, strain BNI4, hits give low values 1.01 | locus YNL248C, strain rpa49, hits give low values 0.906 | locus YNL250W, strain rad50, hits give low values 1.02 | locus YNL271C, strain bni1, hits give low values 0.997 | locus YNL298W, strain CLA4, hits give low values 0.991 | locus YNL307C, strain MCK1, hits give low values 1.01 | locus YNL322C, strain KRE1 (second series), hits give low values 0.993 | locus YNL322C, strain KRE1, hits give low values 1.01 | locus YNR049C, strain mso1, hits give low values 1.01 | locus YNR052C, strain pop2, hits give low values 1 | locus YOL006C, strain TOP1, hits give low values 1.01 | locus YOL012C, strain htz1 1.24 | locus YOL147C, strain pex11, hits give low values 1.01 | locus YOR001W, strain rrp6, hits give low values 1.07 | locus YOR061W, strain CKA2, hits give low values 1.01 | locus YOR069W, strain VPS5, hits give low values 1.01 | locus YOR070C, strain gyp1, hits give low values 1 | locus YOR080W, strain dia2, hits give low values 0.996 | locus YOR083W, strain WHI5, hits give low values 0.94 | locus YOR106W, strain vam3, hits give low values 0.922 | locus YOR136W, strain idh2, hits give low values 1.02 | locus YOR144C, strain elg1, hits give low values 1 | locus YOR184W, strain ser1, hits give low values 1.01 | locus YOR231W, strain MKK1, hits give low values 1.02 | locus YOR265W, strain rbl2, hits give low values 0.992 | locus YOR270C, strain vph1, hits give low values 0.875 | locus YOR290C, strain snf2, hits give low values 0.953 | locus YOR316C, strain cot1, hits give low values 1 | locus YPL051W, strain arl3, hits give low values 1.02 | locus YPL078C, strain atp4, hits give low values 0.931 | locus YPL106C, strain sse1, hits give low values 1.03 | locus YPL240C, strain hsp82, hits give low values 1 | locus YPL241C, strain CIN2, hits give low values 1.01 | locus YPL256C, strain CLN2, hits give low values 0.994 | locus YPR119W, strain clb2, hits give low values 1.01 | locus YPR141C, strain kar3, hits give low values 1.01 | locus YPR163C, strain tif3, hits give low values 1 | locus YPR167C, strain met16, hits give low values 1.01 | strain wtn01, hits give low values 0.991
